Compound activity (PubChem)
Rango complex inh – qHTS Assay for Inhibitors of Rango (Ran-regulated importin-beta cargo) - Importin beta complex formation | Rango CFP/YFP FRET sensor + importin beta, 45 min | Potency, µM (top dose mostly 92.2 µM), inactives show at the highest dose inhibition of complex formation | Importin subunit beta-1 (Homo sapiens), Q14974 | 340,000 tested, 0.031% active | AID 540263, 2011; calls by dose curve;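 also: 0% = DMSO wells and 100% = buffer wells lacking importin beta; nearly all actives have a fitted effect of over 15% in size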
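Inhibition scored from the CFP 486 nm/YFP 530 nm FRET ratio 45 min after adding 0.125 microM importin beta to 50 nM Rango biosensor preincubated 5 min with compound (room temperature, PBS with DTT, Tween-20, BSA). No-importin wells as positive control.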
Tb PFK block – qHTS Assay to Find Inhibitors of T. brucei phosphofructokinase; ATP-dependent 6-phosphofructokinase (Trypanosoma brucei brucei), O15648; T. brucei PFK, ADP-Glo luminescence; Potency, µM (series often up to 57.5 µM), for the others: top-dose activity, negative = inhibition, usual class: inhibitors; 330,000 tested, 0.17% active;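 also: 0% = uninhibited 1x PFK enzyme wells and -100% = no-enzyme wells; nearly all actives have a fitted effect of over 60% in size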
Target sequence (O15648 whole entry, looked up): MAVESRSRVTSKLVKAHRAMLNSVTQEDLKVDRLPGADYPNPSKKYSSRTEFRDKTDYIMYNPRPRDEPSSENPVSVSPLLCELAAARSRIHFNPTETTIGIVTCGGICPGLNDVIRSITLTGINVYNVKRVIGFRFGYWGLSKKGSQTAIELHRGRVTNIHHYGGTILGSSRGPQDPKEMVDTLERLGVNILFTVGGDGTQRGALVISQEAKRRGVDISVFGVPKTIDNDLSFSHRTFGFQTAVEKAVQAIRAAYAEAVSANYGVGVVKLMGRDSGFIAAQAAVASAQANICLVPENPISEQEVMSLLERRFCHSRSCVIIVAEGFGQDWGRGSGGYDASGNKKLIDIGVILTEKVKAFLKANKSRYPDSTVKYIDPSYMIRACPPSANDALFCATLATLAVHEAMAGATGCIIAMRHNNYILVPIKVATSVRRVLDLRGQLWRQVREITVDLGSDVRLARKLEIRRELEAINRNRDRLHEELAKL
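ADP-Glo luminescence quantified ADP after 45 min at room temperature, with 1.25 nM T. brucei PFK, 0.1 mM ATP and 0.5 mM fructose-6-phosphate in pH 8.0 TEA buffer. qHTS titrations up to 57 µM; curves classified by quality.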
ELG1 DNA repair – qHTS screen for small molecules that inhibit ELG1-dependent DNA repair in human embryonic kidney (HEK293T) cells expressing luciferase-tagged ELG1; HEK293T ELG1-luciferase reporter, luminescence, 16 h; DNA damage induced by 5-fluorouridine; Potency, µM (doses to about 46.1 µM), inactives show at the top dose activity change, negative = inhibition, hits mostly inhibitors; 330,000 tested, 2.3% active; AID 504467, 2011; also: % is scaled to controls: 0 for no effect and ±100 for the full control effect; nearly all actives have a fitted effect of over 55% in size
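Luminescence from the luciferase reporter, measured 30 min after ONE-Glo reagent at room temperature, was the read-out. Beforehand, 2,000 cells per well were exposed for 16 hr at 37 °C to 5-fluorouridine together with compound or vehicle.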
Tb PGK inh – qHTS Assay to Find Inhibitors of Phosphoglycerate Kinase; AID 602233, 2012; PGK/GAPDH coupled, Kinase-Glo luminescence, 60 min; Phosphoglycerate kinase, glycosomal (Trypanosoma brucei brucei), P07378; Potency, µM (highest dose often 57.5 µM), without a hit: top-dose activity change, negative = inhibition, hits mostly inhibitors; 380,000 tested, 0.043% active; also: % is scaled to controls: 0 for no effect and ±100 for the full control effect; nearly all actives have a fitted effect of over 60% in size
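Luminescent ATP detection (Kinase-Glo Plus) follows a 60-minute room-temperature incubation, with wells lacking PGK as controls. Buffer: 100 mM TEA (pH 7.6), 5 mM MgCl2, 0.01% Tween-20. Coupling enzyme GAPDH (100 nM final) supplies unstable 1,3-BPG in-well.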
PKM2 act – qHTS Assay for Activators of Human Muscle isoform 2 Pyruvate Kinase; Pyruvate kinase PKM (Homo sapiens), P14618; purified PKM2, Kinase-Glo ATP luminescence, activation; response scale: 0% is enzyme alone, no compound; Potency, µM (highest dose often 57.5 µM), without a hit: at the top dose activation, usual class: activators; 260,000 tested, 0.34% active; also: % is scaled to controls: 0 for no effect and ±100 for the full control effect; nearly all actives have a fitted effect of over 55% in size
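Kinase-Glo luminescence reports ATP generated from ADP (0.1 mM) and PEP (0.5 mM) by purified hPK-M2 after 1 h at room temperature, pH 7.2 imidazole buffer; intermediate enzyme activity allows detecting inhibitors and activators.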
Rango dissoc inh – qHTS Assay for Inhibitors of RanGTP induced Rango (Ran-regulated importin-beta cargo) - Importin beta complex dissociation; 340,000 tested, 0.071% active; Snurportin-1 (Homo sapiens) + GTP-binding nuclear protein Ran (Homo sapiens) + Importin …; Biochemical FRET Rango-importin beta, RanGTP-induced dissociation; Potency, µM (top dose mostly 46.1 µM), inactives show top-dose activity change, negative = inhibition; AID 540253, 2011; calls by dose curve; also: % of control where 0% means no effect; nearly all actives have a fitted effect of over 45% in size
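FRET read at 45 min, room temperature: inhibitors block the CFP/YFP signal rise when RanGTP (0.6 uM Ran, 2 mM GTP, 0.2 uM RCC1) frees Rango (0.1 uM) from importin beta (0.25 uM). Pre-read after 5 min compound exposure flags interference.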
* hit, by the source's call; i = inactive; ? = inconclusive; / = not tested or not shown; [ ] = another dose, or the depositor's remark. Compounds with a hit are over-represented: about 2.4% of the library has one in this group of screens. Unless noted, calls follow the shape of the dose curve; as a rule, active = well fitted curve in the direction sought with a large enough effect; inconclusive = small, poorly fitted or top-dose-only effect, or another doubt; inactive = no such curve, though single readings can be large; an effect the other way counts as inactive or inconclusive. Potency is read from the fitted curve at half-maximal effect.

SMILES	Rango complex inh	Tb PFK block	ELG1 DNA repair	Tb PGK inh	PKM2 act	Rango dissoc inh
CC(C)(C)NC(=O)CSc1nc2ccc(Nc3nc(N4CCOCC4)nc(N4CCOCC4)n3)cc2s1	-1.6%	-1.5%	3.26µM*	-8.7%	0.7%	-2.1%
O=C1C(=O)N(CCS(=O)(=O)c2ccccc2)c2ccc(F)cc21	0.0%	4.4%	-1.6%	-4.6%	/	5.4%
COc1cc(-c2nc(-c3ccc4c(c3)-c3ccccc3S4(=O)=O)c(-c3ccccc3)[nH]2)cc(OC)c1OC	?	-2.2%	2.59µM*	-4.6%	-6.3%	?
CCOC(=O)c1cc(S(=O)(=O)N2CCC(C)CC2)cn1C	-0.2%	5.6%	2.2%	i	/	0.3%
COc1ccccc1NS(=O)(=O)c1cccc(NC(=O)c2ccc3ccccc3n2)c1	?	1.8%	18.4µM*	-9.0%	-1.1%	-3.1%
Cc1nc2ccccc2c(=O)n1/N=C/c1cn[nH]c1-c1ccccc1	-0.9%	1.9%	?	-9.2%	0.1%	-2.9%
COc1cccc(/C=N/NC(=O)Cn2ccnc2C)c1	-0.1%	-3.6%	-8.0%	1.9%	9.6%	9.9%
O=C(NCC1COc2ccccc2O1)C1CCCN(S(=O)(=O)c2cccc3cccnc23)C1 (stereo not drawn)	?	3.5%	14.6µM*	5.7%	4.9%	1.6%
O=[N+]([O-])c1ccc(/C=N/Nc2nc(N3CCOCC3)nc(N3CCOCC3)n2)cc1	/	-3.5%	?	/	-0.7%	/
COc1ccccc1N1CCN(C(=O)c2sc3nc(C)nc(N4CCN(c5ccccn5)CC4)c3c2C)CC1	?	0.3%	?	7.5%	0.9%	-12.1%
CC(C)(C)C1CCc2nc(NC(=O)c3cccc(Cl)c3)sc2C1 (stereo not drawn)	/	/	/	7.3%	/	/
CSc1nc(N2CCCC2)c2c(c1C#N)CC(C)(C)OC2	-0.1%	1.3%	?	8.6%	0.6%	-0.2%
O=C(C[n+]1cccc2ccccc21)c1ccc([N+](=O)[O-])cc1	0.1%	0.4%	20.6µM*	-1.8%	0.1%	-5.1%
CCCOc1cccc(-c2cc(C(=O)N/N=C/c3cccnc3)c3ccccc3n2)c1	5.3%	1.1%	16.4µM*	-7.8%	1.5%	10.5%
Cc1nn(-c2ccccn2)c2c1C(c1ccsc1)C1=C(CCCC1=O)N2 (stereo not drawn)	5.2%	-0.4%	?	1.4%	-0.2%	13.3%
CN(C(=O)COC(=O)/C=C/c1cn(-c2ccccc2)nc1-c1ccc2c(c1)OCCO2)C1CCS(=O)(=O)C1 (stereo not drawn)	8.4%	-3.0%	20.6µM*	-4.0%	-1.2%	21.7%
COC(=O)C1=CN(Cc2ccc(OC)c(OC)c2)C=C(C(=O)OC)C1c1cccc(F)c1	?	0.0%	?	9.4%	32.9%	5.8µM*
COCCNc1nc2c(c(=O)n(C)c(=O)n2C)n1Cc1cccc(C)c1	-2.4%	-2.6%	20.6µM*	1.0%	-1.4%	1.8%
Cc1ccc(OC(C)C(=O)N2CC(=O)Nc3ccccc32)cc1 (stereo not drawn)	0.5%	-7.2%	18.3µM*	-8.7%	/	-5.1%
O=CC(O)C1OC(=O)C(O)C1O (stereo not drawn)	-2.0%	/	/	6.31µM*	/	-5.6%
O=C(CSc1nc2c(oc3ccccc32)c(=O)n1Cc1ccco1)Nc1ccccc1Cl	/	/	/	-2.1%	/	/
O=C(N/N=C/c1cccnc1)c1ccccc1OCc1cccc(Br)c1	-1.2%	-0.7%	20.6µM*	15.7%	-0.8%	0.4%
Cc1cc2c(cc1C)C(c1ccccc1OC(C)C)CC(=O)N2 (stereo not drawn)	-0.6%	-1.2%	0.3%	-4.0%	-4.6%[11.5 µM]	8.3%
Cc1cc2c(c(=O)o1)C1O[C@](c3ccsc3)(Cc3ccccc31)O2	/	0.5%[11.5 µM]	/	/	2.0%[11.5 µM]	/
O=C(O)c1ccc2cc(-c3ccc(O)c(C45CC6CC(CC(C6)C4)C5)c3)ccc2c1	/	/	/	/	-0.4%	/
SMILES	Rango complex inh	Tb PFK block	ELG1 DNA repair	Tb PGK inh	PKM2 act	Rango dissoc inh
CCN(CC)C(=O)C1=C(C)N(CCC2=CCCCC2)C(=O)C(CC(=O)NCCCCc2ccccc2)C1 (stereo not drawn)	/	/	/	-2.8%	/	/
CCOC(=O)c1ccc(NC(=O)c2ccc(C)c(S(=O)(=O)N3CCOCC3)c2)cc1	10.6%	-1.4%	4.61µM*	-4.6%	11.5%	17.1%
NC(=S)n1[nH]c(-c2ccc([N+](=O)[O-])cc2)c(N=Nc2cccc([N+](=O)[O-])c2)c1=O	-1.1%	-8.5%	3.26µM*	?	4.7%	1.1%
Cc1ccc(N(C)S(=O)(=O)c2cc(-c3cnc(C4CC4)o3)ccc2C)cc1	0.8%	1.8%	16.4µM*	2.0%	4.6%[0.46 µM]	6.7%
CC1CCC(C(C)C)C(OC(=O)Cn2c(-c3ccc(Br)cc3)[n+](C)c3ccccc32)C1 (stereo not drawn)	3.9%	-2.7%	13µM*	4.6%	7.3%	15.8%
Cc1c(C(=O)NCc2cccnc2)oc2ccc(S(=O)(=O)N3CCC4(CC3)OCCO4)cc12	-5.4%	-1.5%	23.1µM*	/	11.7%	3.6%
Cc1cc(C)c2c(=O)n(CC(=O)NCCCN3CCN(c4ccccc4F)CC3)sc2n1	-2.0%	12µM*	?	-6.7%	-24.6%	-4.6%
CC(C)(C)OC(=O)N1CCC(c2c(C(=O)N3CCN(c4ccccc4F)CC3)cnn2C(C)(C)C)CC1	/	/	/	4.4%	/	/
CC1CCC(C(C)C)C(OC(=O)Cn2c(-c3ccc(Cl)cc3)[n+](C)c3ccccc32)C1 (stereo not drawn)	5.5%	1.1%	?	-9.0%	-2.2%	27.2%
O=C(N(c1ccccc1)c1ccccc1)N(c1ccccc1)c1ccccc1	?	-9.2%	?	-1.9%	-1.7%	-3.4%
CC(=O)Nc1ccc(-c2csc(NC(=O)Cc3cccc(F)c3)n2)cc1	-4.2%	-0.2%	18.3µM*	i	-3.2%	-7.2%
Nc1nccc(-c2ccc(-n3cnc4ccccc43)cc2)n1	-2.4%	7.4%	7.3µM*	-8.7%	-5.2%	7.4%
CC(=O)c1c(C)[nH]c(C(=O)OCC(=O)Nc2ccc(C)cc2[N+](=O)[O-])c1C	-6.6%	-1.8%	?	2.5%	17.6%	1.1%
COC(=O)c1c(N2C(=O)[C@H]3[C@@H](C2=O)[C@]2(C(=O)Nc4c(C)cc(C)cc42)N2CCC[C@@H]32)sc(C)c1C	1.2%	1.0%	-25.2%	-2.6%	8.5%	-7.5%
